# PMC4336329 (PLoS ONE, 2015)
# Out of some 310,000 compounds screened, about 14,000 (4.5%) showed an effect of 50% or more. The effect is printed as a negative number. The list comes from a sample in which strong results are over-represented; it also holds similar structures and randomly drawn compounds.
# Biological target: human ether-à-go-go-related gene (hERG) potassium channel (human, UniProt Q12809)
# Assay: primary screen, population patch clamp on CHO cells stably expressing hERG; higher = less effect of the substance
# 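Note: peak tail current of the secondary pulse compared with the same well before compound.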
# Chain of human ether-à-go-go-related gene (hERG) potassium channel (Q12809 whole entry, looked up): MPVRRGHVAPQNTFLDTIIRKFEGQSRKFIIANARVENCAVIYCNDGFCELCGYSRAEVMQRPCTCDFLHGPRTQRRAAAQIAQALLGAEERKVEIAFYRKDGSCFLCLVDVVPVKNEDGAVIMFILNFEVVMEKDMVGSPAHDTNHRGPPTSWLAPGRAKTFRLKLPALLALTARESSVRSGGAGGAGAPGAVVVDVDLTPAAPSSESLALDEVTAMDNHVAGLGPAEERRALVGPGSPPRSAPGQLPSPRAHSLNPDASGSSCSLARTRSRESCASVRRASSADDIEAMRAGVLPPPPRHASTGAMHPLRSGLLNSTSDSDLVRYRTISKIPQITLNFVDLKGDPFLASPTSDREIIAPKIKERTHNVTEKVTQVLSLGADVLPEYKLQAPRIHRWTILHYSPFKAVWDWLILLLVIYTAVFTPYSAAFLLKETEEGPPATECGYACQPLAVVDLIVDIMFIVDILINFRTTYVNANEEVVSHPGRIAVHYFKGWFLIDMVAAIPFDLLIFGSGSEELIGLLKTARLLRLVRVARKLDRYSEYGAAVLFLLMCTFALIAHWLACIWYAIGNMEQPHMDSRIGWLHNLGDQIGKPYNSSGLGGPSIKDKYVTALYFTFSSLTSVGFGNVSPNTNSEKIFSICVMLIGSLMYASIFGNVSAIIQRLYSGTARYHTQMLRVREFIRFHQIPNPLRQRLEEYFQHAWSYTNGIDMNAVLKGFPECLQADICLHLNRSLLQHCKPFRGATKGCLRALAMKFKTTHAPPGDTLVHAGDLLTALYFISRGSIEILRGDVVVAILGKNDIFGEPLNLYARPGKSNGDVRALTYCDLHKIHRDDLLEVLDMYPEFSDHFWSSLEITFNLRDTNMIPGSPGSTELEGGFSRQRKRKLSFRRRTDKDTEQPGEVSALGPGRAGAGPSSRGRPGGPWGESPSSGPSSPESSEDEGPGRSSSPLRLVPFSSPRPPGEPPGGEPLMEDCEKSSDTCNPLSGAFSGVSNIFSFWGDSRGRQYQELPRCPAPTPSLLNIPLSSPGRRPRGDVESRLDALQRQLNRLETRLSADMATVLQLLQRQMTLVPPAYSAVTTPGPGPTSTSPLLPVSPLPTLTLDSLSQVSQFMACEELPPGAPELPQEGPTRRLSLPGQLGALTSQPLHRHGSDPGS
row,Compound,"hERG current change (%, negative = inhibition) at 10uM [%]"
1,N#C/C(=C\c1cccc([N+](=O)[O-])c1)C(=O)NCc1cccnc1,-50.8
2,COc1ccc([C@H]2CC(=O)C=C(c3ccc4c5c(cccc35)CC4)C2)cc1,16
3,COc1ccc(CCNC(=S)NCCc2ccc(OC)c(OC)c2)cc1OC,5.11
4,CCCCN1C2=NC(c3ccccc3)CN2c2ccccc21.Cl (stereo not drawn),-69
5,Cc1ccc(NC(=O)CSc2nc3ccccc3c3nc(CCc4c(C)n[nH]c4C)nn23)cc1F,-11.7
6,Cc1ccccc1OCC(=O)NCC1CCCO1 (stereo not drawn),13.3
7,COC(=O)c1cc2cc(OC)ccc2n1C,0.821
8,O=C(CSc1nnc2ccc(-c3ccccn3)nn12)Nc1ccc(F)cc1F,-18
9,CCCCc1c(C)nn(-c2nnc3c4ccccc4n(C)c3n2)c1C,-4.7
10,Cc1cc(C)n(-c2ccc(C(=O)N3CCC(CO)(Cc4ccccc4)CC3)cc2)n1,9.21
11,O=C(c1ccco1)N1CCN(C(c2ccccc2F)c2nnnn2Cc2cccs2)CC1 (stereo not drawn),-51
12,CCOC(=O)C1CCN(C(=O)Cn2cnc3sc(C)c(S(=O)(=O)N4CCOCC4)c3c2=O)CC1,-14
13,C[C@@H]1CC[C@@]23COC(=O)C2=CCC[C@@H]3[C@@]1(C)CC/C(=C/CO)CO,-6.27
14,CCCCN1C(Nc2ccccc2)=NC[C@@H]1Cc1ccccc1,-66.1
15,COC(=O)c1ccc([C@H]2C=C(C(=O)O)O[C@@H](OCc3ccc(CO)cc3)C2)cc1,13.6
16,CCCc1c(C)nc2ccc(OC)cc2c1SCCC(=O)O,10.4
17,O=C(Nc1ccc(C(=O)N2CCCC2)cc1)c1ccc2c(c1)OCO2,-0.403
18,Cc1nc(NCCCn2ccnc2)c2oc3ccccc3c2n1.Cl,-69.8
19,CC1(C)CC(NC(=O)Nc2ccc([N+](=O)[O-])cc2)CC(C)(C)N1,9.76
20,CC(=O)N1CCN(c2ccc(NC(=O)c3ccc(C(C)(C)C)cc3)cc2)CC1,0.16
21,Cc1ccc(-c2[nH]nc3c2C(c2cccnc2)C(C#N)=C(N)O3)cc1 (stereo not drawn),-7.46
22,O=C1CC2(CCCCC2)Oc2ccc(OCC(=O)N3CCOCC3)cc21,3.3
23,C=CCn1c(NC(=O)c2ccc(C)cc2)nc2ccccc21,6.35
24,Cc1[nH]nc(N2CCCCC2)c1[N+](=O)[O-],-6.37

row,Compound,"hERG current change (%, negative = inhibition) at 10uM [%]"
1,CC(=O)N1CCN(Cc2nc3cc(NC(=O)c4ccccc4C)ccc3n2C)CC1,10.2
2,CC1CCC(C(C)C)C(OC(=O)CSc2n[nH]c(=O)[nH]c2=O)C1 (stereo not drawn),-19.9
3,COc1ccc(-n2nc(C(=O)NCC(=O)NCCCN3CCC(C)CC3)c3ccccc3c2=O)cc1Cl,-74.2
4,CC1CCN(CC(=O)Nc2cccc([N+](=O)[O-])c2)CC1,3.53
5,COC(=O)c1[nH]c2ccc(Cl)cc2c1NC(=O)C1CC1,17.1
6,Cc1ccc(NC(=O)CSc2nc3ccccc3c3nc(CCn4cncc4C)nn23)c(C)c1,2.77
7,CCOC(=O)C1CCN(C(=O)CN(c2cccc(C(F)(F)F)c2)S(C)(=O)=O)CC1,-25.9
8,CCOc1ccc(C(=O)NCc2cccnc2)cc1[N+](=O)[O-],-76
9,CCOc1ccc(NC(=O)CN(C)C(=O)c2cccnc2Sc2ccc(Cl)cc2)cc1OCC,-52.4
10,CCOc1ccc(NC(=S)NN2C(C)CCCC2C)cc1 (stereo not drawn),6.62
11,Cc1ccc(N(C(=O)c2ccc(S(=O)(=O)N3CCCC3)cc2)C2C=CS(=O)(=O)C2)cc1 (stereo not drawn),-32.9
12,CC(C)NC(=O)C(=O)NCCN1CCN(S(=O)(=O)c2ccc(Cl)cc2)CC1,-33.3
13,COCCCNc1ncnc2c1nc1n2CCCC1,18.6
14,NC(=O)C1CCN(c2ccc(C(F)(F)F)cc2[N+](=O)[O-])CC1,-20.1
15,COc1ccccc1OCc1ccc(C(=O)Nc2ccccc2)cc1,11.1
16,NC(=O)c1ccc(-c2noc(-c3cccc(Cl)c3)n2)cc1,19.4
17,Cl.N=c1n(CCN2CCCCC2)c2ccccc2n1CC(O)COc1ccccc1 (stereo not drawn),-68.2
18,Cc1cccc(N(CC(=O)NCC2CCCO2)C(=O)CCC(=O)Nc2nccs2)c1 (stereo not drawn),12.9
19,CCOC(=O)C(=O)Nc1ccc(S(=O)(=O)N2CCOCC2)cc1OC,4.78
20,CCC(C)NCCOCCOc1ccc(Br)cc1.O=C(O)C(=O)O (stereo not drawn),-18.1
21,CCOC(=O)c1cnn(-c2cc(C)c3ccccc3n2)c1N,-1.77
22,Cc1c(C)n(Cc2ccc(F)cc2)c2ccc(C(=O)NCCN3CCOCC3)cc12,-19.2
23,CC(=O)OCC1OC(OCc2cn(C[C@H]3CC[C@@H]([C@@H]4CC[C@H](Cn5cc(COC6OC(COC(C)=O)C(OC(C)=O)C(OC(C)=O)C6OC(C)=O)nn5)O4)O3)nn2)C(OC(C)=O)C(OC(C)=O)C1OC(C)=O (stereo partly drawn),0.857
24,COc1ccccc1OCCCCN1CCN(c2ccccc2OC)CC1.O=C(O)C(=O)O,-43.1

row,Compound,"hERG current change (%, negative = inhibition) at 10uM [%]"
1,CC1(C)C[C@@H]2C[C@@](C)(CN2C(=O)c2ccccc2)C1,11.3
2,Cc1ccc(-c2csc3nc(SCC(=O)N(C)C)n(Cc4ccccc4)c(=O)c23)cc1,-26
3,O=C1N=C(N2CCc3ccccc3C2)S/C1=C\c1ccc(O)cc1,-20.8
4,O=C1C2C(c3ccccc3)CC=CC2[C@H](c2ccc(C(F)(F)F)cc2)N1Cc1ccccc1 (stereo partly drawn),-2.51
5,CCCCCC(=O)Nc1ccc(-c2cn3cccnc3n2)cc1,16.4
6,O=C(c1ccccc1C(=O)N1CCN(c2ccc(F)cc2)CC1)N1CCN(c2ccc(F)cc2)CC1,-73.8
7,COCCOc1cc(NC(=O)c2cccc(OC)c2)c(Cl)cc1Cl,6.22
8,C=C1c2cc(C)ccc2NC(=O)N1c1ccccc1,2.71
9,O=C1C=C(c2ccccc2)C[C@@H](c2ccc3c(c2)OCO3)C1,-4.15
10,CCOC(=O)c1cccc(NC(=O)CSc2nnc(-c3ccncc3)n2CCCOC)c1,-50.4
11,COc1ccc(N2CCN(CCCNC(=S)Nc3c(C)cccc3C)CC2)cc1,-52.4
12,COc1cccc(CNc2ccccc2O)c1OCc1ccccc1F,-1.17
13,Cn1cc(CN2CCC(C(=O)N3CCCC3)CC2)c(-c2ccccc2F)n1,-4.8
14,O=S(=O)(c1ccccc1F)N1CCN(c2nc(-c3cccnc3)nc3ccccc23)CC1,-41.9
15,C/C(=N\NC(=O)CSc1nc2ccccc2s1)c1ccco1,0.0885
16,Cc1ccc(NC(=O)C2CCCN(c3ncccn3)C2)cc1F (stereo not drawn),-0.00042
17,CN(Cc1cnccn1)C(=O)C1CCC(=O)N(CCc2ccccc2)C1 (stereo not drawn),19.7
18,COC(=O)c1[nH]c2cccc(OC)c2c1NC(=O)CN1CC2(C)CC1CC(C)(C)C2 (stereo not drawn),9.92
19,Cc1ccccc1CC(=O)Nc1ccc2c(c1)CCC2,18.3
20,O=C(c1ccccc1)N1CCN(c2ccc(N3CCOCC3)nn2)CC1,-1.73
21,Cn1cc(C(=O)N2CCCC(Nc3ccc(F)cc3)C2)c2ccccc21 (stereo not drawn),-21.1
22,CN(C)c1ccc(/C=N/N(CCO)C2=NS(=O)(=O)c3ccccc32)cc1,21.8
23,Cc1ccc(CN2CC[C@H]3C=CCc4cccc(c43)C2)cc1,-22.1
24,CCCCn1c(-c2ccco2)n[nH]c1=S,16.9

row,Compound,"hERG current change (%, negative = inhibition) at 10uM [%]"
1,COc1ccc(CNC(=O)C(C)n2nc(C)c3c(C)n(-c4ccc(C)cc4)nc3c2=O)cc1 (stereo not drawn),-50.1
2,NC(=O)C1CCN(Cc2nc(-c3ccccc3)no2)CC1,-14.1
3,O=C(O)COCc1nc2ccccc2s1,-7.92
4,Oc1ccc(N2CCN(c3nc(-c4cccs4)nc4ccccc34)CC2)cc1,16.5
5,Cc1ccc(S(=O)(=O)NCc2ccccc2)cc1C(=O)NC1CCCCC1,15.9
6,COc1cc2c(cc1OC)CN(c1ccc(C(F)(F)F)cn1)CC2,15.9
7,COc1cccc(NC(=O)c2ccccc2-c2ccccc2C(=O)O)c1,10.1
8,NCCN=C1NS(=O)(=O)c2ccccc21,0.316
9,CC(=O)N1CCN(c2ccc(NC(=O)c3ccc(F)cc3)cc2)CC1,-57.7
10,Cc1ccc(NC(=O)CCCCCN2C(=O)[C@@H]3Cc4ccccc4CN3C2=O)cc1,-12.1
11,COc1ccc(CNc2ncc(-c3ccc(F)cc3)n2C)c2ccccc12.O=C(O)C(=O)O,-35.1
12,Cc1ccsc1C(=O)NC1CCCN(Cc2ccc(Cl)cc2)C1 (stereo not drawn),-56.2
13,Cc1ccc(S(=O)(=O)N2CCN(C(=O)CCOc3cc(C)ccc3C)CC2)cc1,-32.8
14,CC(C)=CC(=O)N1CCC(N2CCC(C(=O)N3CCOCC3)CC2)CC1,28.3
15,CC1CC(C)CN(CCOc2cccc(Cl)c2Cl)C1.O=C(O)C(=O)O (stereo not drawn),-35.9
16,O=C(O)c1cc(-c2cccs2)nc2ccc(Br)cc12,21
17,Cc1cc(C)c(OCCCCNCc2ccccc2)c(Cl)c1.O=C(O)C(=O)O,-68.5
18,Cc1ccc2c(c1)[nH]c1c(N3CCN(Cc4ccccc4)CC3)ncnc12,-24.5
19,O=C(Nc1ccccc1N1CCCCC1)C1=COCCO1,-32.6
20,CCC(C)(CC(=O)Nc1nccs1)c1ccccc1 (stereo not drawn),7.66
21,Cc1nn(CC(=O)NCc2ccccc2)c(=O)c2cccn12,9.27
